According to PubChem BioAssay:
The source made the active and inactive calls.

Experiments:
[1] = tested on: Plasmodium falciparum Sir2 (PF13_0152, Sir2A); experiment: pfSir2 binders on small-molecule microarrays, primary screen, biochemical, small-molecule microarray, 635 nm fluorescence (AID 1098); conditions: small-molecule microarray binding, fluorescence 635 nm; higher = more signal;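 further: score merges spot fluorescence intensity with its signal-to-noise ratio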
[2] = small-molecule microarray binders of probe aDKK1, primary screen, biochemical, biotinylated probe, 635/667 nm fluorescence (AID 1099); conditions: higher = more signal;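 further: score merges 667nm spot fluorescence with signal to noise across triplicate slides; reference of the scale not given here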
[3] = small-molecule microarray binders of probe aCHRDL2, primary screen, biochemical, biotinylated probe, 635/667 nm fluorescence (AID 1100); conditions: higher = more signal
[4] = splicing luciferase reporter signal modulators, primary screen, spliceosome inhibition project, cell-based, HEK293, splice +/- reporter (AID 1101); conditions: luminescence, 24 h, higher = more signal, called active from +8 up or from −8 down;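 further: HEK293 cells carrying a splicing-competent luciferase reporter gene; test concentration not given here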
[5] = target: Fibroblast growth factor 10 (Homo sapiens) (UniProt O15520); experiment: FGF10 binders on small-molecule microarrays, primary screen, biochemical, small-molecule microarray, 635 nm fluorescence (AID 1102); conditions: FGF10 binding, fluorescence 635 nm, higher = more signal
Fibroblast growth factor 10 (Homo sapiens), sequence (O15520 whole entry, looked up): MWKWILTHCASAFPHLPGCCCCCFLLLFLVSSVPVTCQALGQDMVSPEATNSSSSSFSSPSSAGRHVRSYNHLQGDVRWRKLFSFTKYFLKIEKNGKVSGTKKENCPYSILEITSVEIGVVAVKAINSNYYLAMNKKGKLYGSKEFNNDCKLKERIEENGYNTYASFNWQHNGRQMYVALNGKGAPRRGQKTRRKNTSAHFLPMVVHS

[6] = tested on: glycogen synthase kinase-3 (GSK3A per assay name; protocol says GSK3B); experiment: GSK3 binders on small-molecule microarrays, primary screen, biochemical, small-molecule microarray, 635 nm fluorescence, GSK3A (AID 1103); conditions: small-molecule microarray binding, fluorescence 635 nm; higher = more signal; further: the record names both GSK3A and GSK3B
[7] = target: Epidermal growth factor receptor (Homo sapiens) (UniProt P00533); experiment: EGFR binders on small-molecule microarrays, primary screen, biochemical, small-molecule microarray, 635 nm fluorescence (AID 1104); conditions: EGFR binding, higher = more signal;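 further: score merges 667 nm emission intensity with spot signal to noise over triplicate slides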
Epidermal growth factor receptor (Homo sapiens), sequence (P00533 whole entry, looked up): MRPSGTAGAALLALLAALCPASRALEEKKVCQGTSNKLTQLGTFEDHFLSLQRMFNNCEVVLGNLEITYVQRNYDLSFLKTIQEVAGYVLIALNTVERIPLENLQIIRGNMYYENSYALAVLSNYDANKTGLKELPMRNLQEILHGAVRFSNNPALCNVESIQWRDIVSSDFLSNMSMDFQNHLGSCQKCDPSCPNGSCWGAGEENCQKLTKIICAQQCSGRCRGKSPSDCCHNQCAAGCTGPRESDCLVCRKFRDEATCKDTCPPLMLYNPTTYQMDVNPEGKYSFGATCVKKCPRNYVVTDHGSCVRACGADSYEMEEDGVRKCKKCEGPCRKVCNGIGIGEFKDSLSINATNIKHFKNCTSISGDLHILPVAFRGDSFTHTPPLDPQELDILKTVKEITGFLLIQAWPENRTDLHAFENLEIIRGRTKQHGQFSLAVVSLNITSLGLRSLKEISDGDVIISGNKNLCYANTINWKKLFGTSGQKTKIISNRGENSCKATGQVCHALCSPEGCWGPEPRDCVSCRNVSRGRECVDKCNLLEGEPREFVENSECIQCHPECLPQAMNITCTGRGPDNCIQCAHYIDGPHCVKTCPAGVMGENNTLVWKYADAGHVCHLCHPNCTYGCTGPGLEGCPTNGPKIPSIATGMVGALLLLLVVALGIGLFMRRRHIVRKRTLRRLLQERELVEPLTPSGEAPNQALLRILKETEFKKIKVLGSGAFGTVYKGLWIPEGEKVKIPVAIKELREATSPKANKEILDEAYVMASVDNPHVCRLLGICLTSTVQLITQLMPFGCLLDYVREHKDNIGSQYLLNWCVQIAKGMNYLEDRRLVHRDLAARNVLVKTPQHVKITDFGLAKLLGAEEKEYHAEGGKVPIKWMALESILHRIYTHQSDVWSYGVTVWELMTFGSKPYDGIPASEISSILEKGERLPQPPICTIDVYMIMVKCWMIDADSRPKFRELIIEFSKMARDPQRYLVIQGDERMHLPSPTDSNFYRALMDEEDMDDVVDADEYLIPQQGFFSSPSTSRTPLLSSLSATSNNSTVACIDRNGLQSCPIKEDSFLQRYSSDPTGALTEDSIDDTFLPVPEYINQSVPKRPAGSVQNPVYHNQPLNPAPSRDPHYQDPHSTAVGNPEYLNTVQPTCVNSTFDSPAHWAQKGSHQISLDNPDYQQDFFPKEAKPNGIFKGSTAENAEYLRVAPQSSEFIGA

[8] = target: Follistatin-related protein 3 (Homo sapiens) (UniProt O95633); experiment: FSTL3 binders on small-molecule microarrays, primary screen, biochemical, small-molecule microarray, 635 nm fluorescence (AID 1105); conditions: FSTL3 binding, higher = more signal;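 further: score merges emission near 667 nm and signal to noise per printed spot across three slides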
Follistatin-related protein 3 (Homo sapiens), sequence (O95633 whole entry, looked up): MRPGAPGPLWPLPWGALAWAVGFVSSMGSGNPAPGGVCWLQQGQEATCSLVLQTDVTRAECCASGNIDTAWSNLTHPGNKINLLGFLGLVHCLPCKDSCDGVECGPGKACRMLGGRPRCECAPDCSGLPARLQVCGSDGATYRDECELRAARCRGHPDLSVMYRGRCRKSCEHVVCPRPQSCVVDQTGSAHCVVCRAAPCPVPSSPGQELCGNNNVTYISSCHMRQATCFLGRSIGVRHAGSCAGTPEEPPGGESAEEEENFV

[9] = target: Dickkopf-related protein 1 (Homo sapiens) (UniProt O94907); experiment: DKK1 binders on small-molecule microarrays, primary screen, biochemical, small-molecule microarray, 635 nm fluorescence scan (AID 1106); conditions: DKK1 binding, higher = more signal;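 further: score merges emission near 667 nm with signal to noise over three replicate slides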
Dickkopf-related protein 1 (Homo sapiens), sequence (O94907 whole entry, looked up): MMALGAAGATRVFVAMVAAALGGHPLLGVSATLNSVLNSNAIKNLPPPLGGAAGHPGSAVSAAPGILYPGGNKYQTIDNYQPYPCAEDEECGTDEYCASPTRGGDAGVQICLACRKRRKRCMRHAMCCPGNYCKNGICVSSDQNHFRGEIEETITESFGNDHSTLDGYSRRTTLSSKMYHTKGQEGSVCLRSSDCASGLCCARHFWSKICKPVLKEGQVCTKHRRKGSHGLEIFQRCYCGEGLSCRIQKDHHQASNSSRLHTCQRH

[10] = tested on: Inhibin beta A chain (activin A); experiment: INHBA (activin A) binders on microarrays, primary screen, biochemical, small-molecule microarray, 635 nm fluorescence scan (AID 1107); conditions: small-molecule microarray binding, higher = more signal;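 further: mouse activin A protein probed at 4.33 µg/mL on printed slides; score merges bound-protein fluorescence near 667 nm with spot signal-to-noise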

SMILES	composite z-score [1]	composite z-score [2]	composite z-score [3]	z-score [4]	composite z-score [5]	composite z-score [6]	composite z-score [7]	composite z-score [8]	composite z-score [9]	composite z-score [10]
CCOC(=O)[C@H](Cc1ccccc1)NC(=O)CCC1CC(OC(=O)NCCc2ccc(F)cc2)CC2(CCCC(COC(=O)NCCC(C)C)O2)O1 (stereo not given in full)	1.16	-0.226	-0.415	-0.0793 (inactive)	0.52	1.01	0.396	1.18	0.648	0.0186
O=C(NN=C1C[C@@H](O)[C@@H](O)[C@@H]2[C@@H]3C(=O)N(Cc4ccccc4)C(=O)[C@@H]3CC[C@H]12)OCc1ccccc1	-0.944	-0.427	-0.47	-0.865 (inactive)	0.773	0.256	0.39	0.315	0.698	-0.0371
OC[C@H]1O[C@H](C#Cc2ccccc2)C=C[C@@H]1O	0.721	-0.301	-0.385	0.072 (inactive)	0.194	0.356	0.506	0.546	0.546	0.408
CON=C[C@@H](OC)[C@H](C)C=CCC(=O)OC	-0.387	-0.171	-0.165	-0.165 (inactive)	-0.135	-0.115	0.327	-0.23	-0.067	0.892
C[C@@H]1CC[C@H]2C(=O)OC(CN3C(=O)c4ccccc4C3=O)CN2[C@H]1c1ccc(Br)cc1 (stereo not given in full)	0.532	-0.117	-0.0788	0.5 (inactive)	0.398	-0.0067	0.13	-0.234	0.383	0.74
CCc1cc2c(nc1CC)CCN(CCC(C)=NO[C@@H]1O[C@H](COC(C)=O)[C@@H](OC(C)=O)[C@H](OC(C)=O)[C@H]1OC(C)=O)C2	0.8	-0.0154	-0.82	-0.763 (inactive)	1.14	0.642	0.905	1.32	1.32	0.703
CC(CCC(=O)OC[C@H]1O[C@H](C#Cc2ccccc2)C=C[C@@H]1Oc1ccc(C)cc1)=NOC(C)CN1CCCCc2nc(C)c(C)cc21 (stereo not given in full)	0.508	-0.241	0.159	-0.176 (inactive)	0.0616	-0.555	-0.598	-0.159	0.191	0.69
CO[C@H]1COC(=O)[C@H](C)COC(=O)[C@@H](OCc2ccccc2)C=C[C@@H]1C	-0.0072	-0.386	-0.743	0.0228 (inactive)	0.083	-0.357	0.274	-0.266	0.32	0.251
CON=C(C)CCN1CCCCc2nc(C)c(C)cc21	0.636	-0.144	-0.0831	0.248 (inactive)	0.443	0.213	0.657	0.507	0.881	1.52
CCOC(=O)CCN1C(=O)[C@H]2[C@H]3[C@H](O)[C@H](O)CC(=NOCC=C(C)CCC=C(C)C)[C@H]3CC[C@H]2C1=O	-0.319	0.28	-0.154	0.0511 (inactive)	0.245	-0.709	0.52	-0.789	-0.185	-1.82
CCN1C(C)=C(C(=O)OC)[C@@H](c2ccccc2)N2C(=O)[C@](O)(C(=O)OC)CC(C(C)=O)=C12	-0.166	-0.324	-0.745	0.15 (inactive)	0.302	0.489	0.633	0.557	0.514	0.423
CO[C@H]1COC(=O)CCC[C@H](C)[C@H](OC)COC(=O)CC=C[C@@H]1C	1.49	-0.427	-0.931	-1.39 (inactive)	-0.0317	0.0951	0.822	1.04	0.872	1.43
C[C@@H]1C=CCC(=O)OC[C@H](C)C(=O)N[C@@H](Cc2ccccc2)C(=O)OC1	-0.0137	-0.526	-0.683	-1.03 (inactive)	0.3	-0.0825	0.643	0.582	0.909	-0.289
CC(=O)OC[C@H]1O[C@@H](ON=C(C)CCC(=O)OC[C@H]2O[C@H](C#Cc3ccccc3)C=C[C@@H]2Oc2ccc(C)cc2)[C@H](OC(C)=O)[C@@H](OC(C)=O)[C@@H]1OC(C)=O	0.888	-0.148	-0.561	-0.188 (inactive)	0.782	1.11	0.603	0.786	0.911	-0.0231
C[C@@H]1CC[C@H]2C(=O)N3[C@@H](CC[C@@H](C)[C@@H]3c3ccc(Br)cc3)C(=O)N2[C@H]1c1ccc(Br)cc1	0.223	-0.339	-0.355	-0.628 (inactive)	0.592	-0.0161	0.278	0.384	0.605	0.22
CC(C)(C)N1C(=O)[C@H]2[C@H]3[C@H](O)[C@H](O)CC(=NNC(=O)OCc4ccccc4)[C@@H]3CC[C@H]2C1=O	-0.106	-0.348	-0.518	0.305 (inactive)	0.487	0.554	0.251	0.376	0.455	-0.337
CC(C)CON=C1C[C@@H](O)[C@@H](O)[C@@H]2[C@@H]3C(=O)N(C(C)(C)C)C(=O)[C@@H]3CC[C@@H]12	1.08	-0.58	-1.35	-1.15 (inactive)	0.156	1.25	0.85	0.85	1.95	0.418
